Data reported in the supplement of paper PMC3334620.
In all, about 33,000 sequences were measured (“E-score (-0.5 to 0.5)”: median about -0.036, highest 2% from about 0.37 on). This excerpt belongs to a sample that is enriched for the highest values.

Each sequence was assayed against T1, Yer064c (UniProt P40041) (assay: PBM E-score (8-mer binding enrichment) (E-score (-0.5 to 0.5)); higher = stronger / more preferred TF binding). Details: protein concentration: 200 nM; construct: GST-full length.
T1 sequence: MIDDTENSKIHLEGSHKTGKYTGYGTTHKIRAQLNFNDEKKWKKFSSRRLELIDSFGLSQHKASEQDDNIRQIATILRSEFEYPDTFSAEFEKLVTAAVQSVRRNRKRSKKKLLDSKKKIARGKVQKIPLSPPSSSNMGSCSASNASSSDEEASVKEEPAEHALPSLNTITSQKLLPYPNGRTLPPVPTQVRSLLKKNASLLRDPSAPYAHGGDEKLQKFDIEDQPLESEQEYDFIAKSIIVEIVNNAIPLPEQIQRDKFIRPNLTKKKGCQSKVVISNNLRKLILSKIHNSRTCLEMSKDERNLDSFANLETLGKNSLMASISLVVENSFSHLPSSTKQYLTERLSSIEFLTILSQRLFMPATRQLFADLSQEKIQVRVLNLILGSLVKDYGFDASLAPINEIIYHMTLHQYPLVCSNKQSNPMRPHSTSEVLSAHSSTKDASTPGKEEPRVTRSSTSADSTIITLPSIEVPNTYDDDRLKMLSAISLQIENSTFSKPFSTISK
Protocol: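 Universal 'all 10-mer' protein binding microarrays (Agilent AMADID 015681) probed with GST-tagged S. cerevisiae TFs (full-length or DBD) made by in vitro transcription/translation (PURExpress), about 100-200 nM. Bound TF was detected with fluorescent anti-GST. Each ungapped 8-mer (which stands for itself and its reverse complement) is scored by the PBM enrichment score (E-score), a modified Wilcoxon-Mann-Whitney statistic from -0.5 to +0.5, computed with the Universal PBM Analysis Suite. Scale: above 0.35 generally sequence-specific binding.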

Sequence	PBM E-score
AGCGATCA	-0.0759
AAGTCAGG	0.341
AAGTCACG	0.433
CATACGAC	0.158
AGTCAGGA	0.417
ACTGACCA	-0.0902
CATGATTC	0.457
AGTTGCCC	0.00742
ACGCTATG	-0.064
CACTCACC	0.207
CCTGATGC	-0.0643
CATAGTCC	0.304
CCACGTAA	-0.177
ATGAGTGG	0.193
ACCTGGTC	-0.12
CTGACTGC	0.348
CAGTCTCC	0.211
ACGGCGGA	-0.0257
GCGCTTTA	-0.161
AAAGCTTA	-0.0514
CAAAATCC	0.087
CGTGATTA	0.393
TACTCGCA	0.211
ACGAGTCT	0.312
TGGTCAAA	-0.0461

Sequence	PBM E-score
ATCCTGGG	-0.0196
GTTACTTA	0.163
AGGACTGC	0.13
ACTTTCTG	0.208
GACTAAGC	0.42
TACTAGTA	0.216
AGTCGTCA	0.389
ATGAAATA	-0.0533
ACGACTCA	0.477
CACTATCC	-0.196
ATGTAGCA	-0.146
CGTCGTAG	0.0225
GGTCAGTA	-0.0314
CCGTCACC	-0.189
GCAGTCCC	-0.00282
AATCACCC	0.426
AAAGTCAT	0.455
AAGACTAT	0.417
CGCGACTA	0.397
AGGGATAG	-0.255
GAGCACAA	0.0121
ATCGCCTG	-0.012
CTCCACCC	-0.099
GATGAGTA	0.429
GACTTTAC	0.234

Sequence	PBM E-score
TGTCCAAA	-0.0925
GTGAATAA	0.0323
AACTATCA	0.104
AGTCAGCC	0.458
GCTACCAA	-0.00248
CATAGCAA	-0.0521
GACTCTTA	0.428
AGATGACA	0.116
AAACATTG	-0.0364
CGCTATTC	-0.0435
AACTTCCG	0.0922
AACACCAT	-0.0344
AGAGTCGA	0.291
CAACACAG	0.0802
ATAATCAT	0.45
AGTGAGAG	-0.0545
ATAATCAA	0.269
AAGACTTG	0.165
ATACCCGA	-0.0409
AACTCACC	0.275
AATTCATA	0.0256
TAGTCACA	0.478
GGCTCACA	0.13
AAAAACCC	-0.204
AAAGACTA	0.392

Sequence	PBM E-score
AGGCGACG	-0.346
ATGAGATA	0.0605
ACGCATCT	-0.0617
CACTAAAC	0.108
AAGCACTG	0.0399
CCCCTACC	-0.124
ATGACCGC	-0.075
AATCATAT	0.428
AATCAGAT	0.329
AGTTTCTC	-0.105
GGGAAACC	-0.0566
AAGTGCAG	0.0456
AAGACTAG	0.338
GTATCATA	0.0771
CGTTCCAC	-0.25
CAAGAGTG	-0.108
CGGGCACA	-0.212
GTCACAGA	0.237
CTGATTTC	0.222
CACGACTG	0.238
ATGTAGTC	0.382
CGTCATCA	-0.004
AAGACTCA	0.48
AGTCAAAC	0.35
CCTGTGCA	-0.146

Sequence	PBM E-score
CATTCACA	-0.00304
GGGACGCA	-0.165
GACGACCC	-0.217
ATCGAGTC	0.389
AGGAGCGC	-0.205
AAGATGAC	0.312
ATGGCTCC	0.256
GTGACTAA	0.488
CTCTCGGA	0.144
ACCTCCCT	-0.107
AAATAGTG	0.062
CCTATGAC	0.235
ATTGGTTG	-0.0268
AATCTTAC	0.183
TCCAACCA	-0.132
GCGCGGAC	0.0396
CGTGACCC	0.0177
GATTCGAA	0.207
ACTCATGG	0.34
CATCACTC	0.0183
AATTGACT	0.391
AGTACTCA	0.393
AACGGAAC	-0.134
AGACTCCA	0.323
ACTAAGTA	0.235

Sequence	PBM E-score
ATCGCACG	-0.0772
ATGACTAG	0.48
GAAATCAC	0.347
AAAGGAAG	-0.0963
GGTCAGAA	-0.00031
ATGTCACG	-0.123
AGTCGCCG	0.36
CTGGAGTC	0.39
ACTGACTC	0.461
TGAAGTAA	0.0152
CTGACGGA	-0.0463
ATGGGGCG	-0.111
GTCAGTGA	0.31
AGAGTCTA	0.158
CCAGATGC	0.0961
CCGTAGTC	0.394
CAACCTGC	-0.127
CACTTCAA	-0.0203
TGAGTCAA	0.489
AAGGACTA	0.375
GACGAAGC	-0.0864
GAATAGTA	-0.0424
AGTCACTC	0.467
AGGTGAAA	0.0659
ATGTATTA	0.0655

Sequence	PBM E-score
CGAATCAA	0.272
AATCTGAC	0.23
CGCACATC	0.00301
CTCGGCCC	-0.206
GACTATCA	0.394
CCGAGGAC	-0.0294
AGGTACCG	-0.156
GTTACTAA	0.184
CGGGAGTA	-0.0367
AATGACGA	0.0304
GACTACCC	0.42
GAATCAGC	0.417
GAATCAAC	0.358
CAGACTTC	-0.103
CGGACTAC	0.248
CACTCAGA	0.0961
CGGGAATC	0.0615
GCTGACGA	0.129
ACGCGAGC	-0.0659
CACTTACC	0.0118
CGCTCATC	0.0112
CCTGAGTC	0.461
ATGAGTAC	0.415
ACTCACAA	0.395
ACGCCACT	-0.186

Sequence	PBM E-score
AGAGTCCG	0.212
CGTAGTCA	0.483
AGTGACCG	-0.22
AACTCATC	0.33
ACAAGTCC	-0.047
GCTAGTCA	0.448
AAGTGATC	0.103
AGATGATA	0.0471
AGGTGGAC	-0.133
GCTTGCCC	-0.427
CAGTACTC	0.24
CAGCAAGA	-0.11
CCTCATCC	-0.323
ATTAATCA	0.441
CGTCAGCC	-0.135
AGAGACAA	-0.175
GAAAGTCC	-0.215
GACTCTGA	0.392
GAAGGATC	-0.0298
AAAGAGTA	0.0885
AAGTCAAC	0.367
AAACTAAT	0.243
CCCTTTTA	-0.0873
AAGATTTA	0.136
ATGCTAGA	-0.0387

Sequence	PBM E-score
CTATCGGC	-0.0556
GAGACTAC	0.36
CTCAGTCC	0.255
AGTGACTC	0.486
CATCATTA	0.161
CATGACAA	-0.00212
ACAGTCAA	0.319
GGGACTAC	0.228
ATTAGTTA	0.153
GATTATGA	0.38
GTACTTAA	0.123
CAGACTGC	0.0507
CGAGTCCG	0.272
CGGCAAAA	-0.235
GGTCATAC	0.123
CTGAATCC	0.235
CAAGTCAC	0.36
GCCGTGCC	-0.24
AGTCCTAT	0.306
